Measurements as given in PubChem BioAssay AID1159580 (chemical genetic matrix, 2015).
Screen size: about 5,500 compounds; about 2,000 (36%) were called active. About 18% were inconclusive and are not listed. Cut-off read from the data, not from the text of the source: active = normalized growth mostly below about 0.91 (no sharp cut-off); inconclusive = no clear call, values can overlap the other calls; inactive = mostly above about 0.92. The list shows a part of the results.

Assay: chemical genetic growth profiling, strain panel (AID 1159580);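 note: tested at 20 µM; growth read once vehicle control cultures reached saturation at 30 °C; 1 = growth at the plate median or of vehicle wells; lower values mean less growth of the strain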
Settings: growth OD

Measured: normalized growth

COc1ccc(OC)c(C(O)CNC(=O)CN)c1 (stereo not given)
inactive: S. cerevisiae deletion strains, locus YKL009W, strain mrt4, active compounds read low 0.969 | S. cerevisiae deletion strains, locus YKL068W, active compounds read low 0.985 | S. cerevisiae deletion strains, locus YKL085W, strain MDH1 (second series), active compounds read low 0.984 | S. cerevisiae deletion strains, locus YKL085W, strain MDH1, active compounds read low 0.984 | S. cerevisiae deletion strains, locus YKL160W, strain elf1, active compounds read low 1 | S. cerevisiae deletion strains, locus YKL190W, strain CNB1, active compounds read low 0.984 | S. cerevisiae deletion strains, locus YKR001C, strain vps1, active compounds read low 0.96 | S. cerevisiae deletion strains, locus YKR026C, strain gcn3, active compounds read low 1.01 | S. cerevisiae deletion strains, locus YKR091W, strain srl3, active compounds read low 0.996 | S. cerevisiae deletion strains, locus YLL001W, strain dnm1, active compounds read low 1.01 | S. cerevisiae deletion strains, locus YLL026W, active compounds read low 0.999 | S. cerevisiae deletion strains, locus YLL041C, strain sdh2, active compounds read low 0.995 | S. cerevisiae deletion strains, locus YLR027C, strain aat2, active compounds read low 1 | S. cerevisiae deletion strains, locus YLR039C, strain RIC1, active compounds read low 0.966 | S. cerevisiae deletion strains, locus YLR058C, strain SHM2, active compounds read low 0.976 | S. cerevisiae deletion strains, locus YLR102C, strain apc9, active compounds read low 0.982 | S. cerevisiae deletion strains, locus YLR113W, strain HOG1, active compounds read low 1.05 | S. cerevisiae deletion strains, locus YLR221C, strain rsa3, active compounds read low 1 | S. cerevisiae deletion strains, locus YLR258W, strain gsy2, active compounds read low 1 | S. cerevisiae deletion strains, locus YLR262C, strain YPT6 (second series), active compounds read low 1.01 | S. cerevisiae deletion strains, locus YLR262C, strain YPT6, active compounds read low 0.956 | S. cerevisiae deletion strains, locus YLR268W, strain sec22, active compounds read low 0.996 | S. cerevisiae deletion strains, locus YLR320W, strain mms22, active compounds read low 1.03 | S. cerevisiae deletion strains, locus YLR330W, strain CHS5, active compounds read low 1 | S. cerevisiae deletion strains, locus YLR342W, strain FKS1 (second series), active compounds read low 1.04 | S. cerevisiae deletion strains, locus YLR342W, strain FKS1, active compounds read low 1.01 | S. cerevisiae deletion strains, locus YLR357W, strain rsc2, active compounds read low 1.02 | S. cerevisiae deletion strains, locus YLR370C, strain arc18, active compounds read low 1 | S. cerevisiae deletion strains, locus YLR371W, strain rom2, active compounds read low 0.974 | S. cerevisiae deletion strains, locus YLR384C, strain iki3, active compounds read low 1.02 | S. cerevisiae deletion strains, locus YLR418C, strain cdc73, active compounds read low 0.973 | S. cerevisiae deletion strains, locus YML016C, strain PPZ1, active compounds read low 0.99 | S. cerevisiae deletion strains, locus YML032C, strain rad52, active compounds read low 0.959 | S. cerevisiae deletion strains, locus YML120C, strain ndi1, active compounds read low 0.993 | S. cerevisiae deletion strains, locus YML124C, strain tub3, active compounds read low 0.981 | S. cerevisiae deletion strains, locus YMR058W, strain fet3, active compounds read low 1 | S. cerevisiae deletion strains, locus YMR078C, strain ctf18, active compounds read low 0.976 | S. cerevisiae deletion strains, locus YMR125W, strain sto1, active compounds read low 1 | S. cerevisiae deletion strains, locus YMR129W, active compounds read low 1 | S. cerevisiae deletion strains, locus YMR205C, strain PFK2, active compounds read low 1.02 | S. cerevisiae deletion strains, locus YMR223W, strain ubp8, active compounds read low 0.993 | S. cerevisiae deletion strains, locus YMR231W, strain pep5, active compounds read low 1.02 | S. cerevisiae deletion strains, locus YMR263W, strain SAP30, active compounds read low 0.988 | S. cerevisiae deletion strains, locus YMR307W, strain GAS1, active compounds read low 1.05 | S. cerevisiae deletion strains, locus YNL067W, strain RPL9B, active compounds read low 0.971 | S. cerevisiae deletion strains, locus YNL071W, strain lat1, active compounds read low 0.99 | S. cerevisiae deletion strains, locus YNL128W, strain TEP1, active compounds read low 0.983 | S. cerevisiae deletion strains, locus YNL153C, strain GIM3, active compounds read low 0.961 | S. cerevisiae deletion strains, locus YNL183C, strain NPR1, active compounds read low 1 | S. cerevisiae deletion strains, locus YNL209W, strain ssb2, active compounds read low 0.998 | S. cerevisiae deletion strains, locus YNL233W, strain BNI4, active compounds read low 1.01 | S. cerevisiae deletion strains, locus YNL248C, strain rpa49, active compounds read low 0.998 | S. cerevisiae deletion strains, locus YNL250W, strain rad50, active compounds read low 0.968 | S. cerevisiae deletion strains, locus YNL271C, strain bni1, active compounds read low 0.982 | S. cerevisiae deletion strains, locus YNL298W, strain CLA4, active compounds read low 0.986 | S. cerevisiae deletion strains, locus YNL307C, strain MCK1, active compounds read low 0.96 | S. cerevisiae deletion strains, locus YNL322C, strain KRE1 (second series), active compounds read low 0.997 | S. cerevisiae deletion strains, locus YNL322C, strain KRE1, active compounds read low 0.989 | S. cerevisiae deletion strains, locus YNR049C, strain mso1, active compounds read low 1 | S. cerevisiae deletion strains, locus YNR052C, strain pop2, active compounds read low 0.973 | S. cerevisiae deletion strains, locus YOL006C, strain TOP1, active compounds read low 0.933 | S. cerevisiae deletion strains, locus YOL012C, strain htz1 0.916 | S. cerevisiae deletion strains, locus YOL147C, strain pex11, active compounds read low 0.982 | S. cerevisiae deletion strains, locus YOR001W, strain rrp6, active compounds read low 0.996 | S. cerevisiae deletion strains, locus YOR061W, strain CKA2, active compounds read low 0.967 | S. cerevisiae deletion strains, locus YOR069W, strain VPS5, active compounds read low 0.995 | S. cerevisiae deletion strains, locus YOR070C, strain gyp1, active compounds read low 0.997 | S. cerevisiae deletion strains, locus YOR080W, strain dia2, active compounds read low 1.01 | S. cerevisiae deletion strains, locus YOR083W, strain WHI5, active compounds read low 1.01 | S. cerevisiae deletion strains, locus YOR106W, strain vam3, active compounds read low 1.02 | S. cerevisiae deletion strains, locus YOR136W, strain idh2, active compounds read low 0.977 | S. cerevisiae deletion strains, locus YOR144C, strain elg1, active compounds read low 0.99 | S. cerevisiae deletion strains, locus YOR184W, strain ser1, active compounds read low 0.97 | S. cerevisiae deletion strains, locus YOR231W, strain MKK1, active compounds read low 1.05 | S. cerevisiae deletion strains, locus YOR265W, strain rbl2, active compounds read low 0.998 | S. cerevisiae deletion strains, locus YOR270C, strain vph1, active compounds read low 1.03 | S. cerevisiae deletion strains, locus YOR290C, strain snf2, active compounds read low 0.997 | S. cerevisiae deletion strains, locus YOR316C, strain cot1, active compounds read low 0.96 | S. cerevisiae deletion strains, locus YPL051W, strain arl3, active compounds read low 1 | S. cerevisiae deletion strains, locus YPL055C, strain LGE1, active compounds read low 0.94 | S. cerevisiae deletion strains, locus YPL078C, strain atp4, active compounds read low 1.01 | S. cerevisiae deletion strains, locus YPL106C, strain sse1, active compounds read low 1.01 | S. cerevisiae deletion strains, locus YPL240C, strain hsp82, active compounds read low 0.997 | S. cerevisiae deletion strains, locus YPL256C, strain CLN2, active compounds read low 1.01 | S. cerevisiae deletion strains, locus YPR119W, strain clb2, active compounds read low 0.985 | S. cerevisiae deletion strains, locus YPR141C, strain kar3, active compounds read low 0.966 | S. cerevisiae deletion strains, locus YPR163C, strain tif3, active compounds read low 0.983 | S. cerevisiae deletion strains, locus YPR167C, strain met16, active compounds read low 0.98 | S. cerevisiae deletion strains, strain wtn01, active compounds read low 1.01 | S. cerevisiae strains, strain wild type, active compounds read low 0.977
